High-throughput results from PubChem.
CHX counter: counter-screen hit for Shiga toxin inhibitors, cycloheximide. cell reporter, cycloheximide protein synthesis inhibition counterscreen. max response, %. 300,000 tested, 12% active. AID 2314; in the data active = max response mostly above about 13%, no sharp cut-off; inactive = mostly below about 14%; also: read at 38.3 µM for the half of the compounds with a filed dose; 0% is about no effect
NS1 function inh: inhibitors of influenza NS1 protein function. 270,000 tested, 0.4% active. Potency, µM (highest dose often 46.1 µM), without a hit: at the top dose activity, positive = more growth; also: potency is read from the fitted curve at half-maximal effect; actives are rising curves; nearly all actives have a fitted effect of over 50% in size
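A cell-based growth assay was used: compounds that relieve NS1-induced slow growth of budding yeast raise OD600. Assay medium was yeast nitrogen base with ammonium sulphate and -URA supplement, pH 6.0, with 2% galactose.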
Shiga toxin inh: inhibitors of Shiga toxin in Vero cells | 290,000 tested, 9.2% active | Vero cells, Shiga toxin protein synthesis inhibition reporter | inhibition, % at 38.7 µM | AID 2315; in the data active = inhibition mostly above about 28%, no sharp cut-off; inactive = mostly below about 43%; also: 0% is about no effect
SARS PLpro yeast: inhibitors of SARS-CoV papain-like protease in yeast | S. cerevisiae expressing SARS-CoV PLpro, growth rescue | Potency, µM (highest dose often 32.9 µM), without a hit: top-dose activity, positive = growth rescue, hits mostly activators | 330,000 tested, 0.19% active; also: potency is read from the fitted curve at half-maximal effect; 0% is about no effect; nearly all actives have a fitted effect of over 55% in size
* hit, by the source's call; u = inconclusive; x = no result shown. Most compounds without a hit are left out; they make up all but 12% or so of the library. Unless noted, calls follow the shape of the full dose curve.

SMILES	CHX counter	NS1 function inh	Shiga toxin inh	SARS PLpro yeast
Cn1cnnc1SCC(=O)NC1CCCC1	-0.3	5.4%	-6.8	2.8%
Fc1ccccc1-c1nc2ncccc2o1	23.0*	-7.1%	58.5*	-0.7%
O=C(O)C(=O)Nc1nc(-c2ccc3c(c2)OCCO3)cs1	14.4*	0.0%	26.2*	-1.8%
c1cncc(-c2nc(-c3ccc4c(c3)OCO4)cs2)c1	28.1*	-8.9%	85.3*	-7.5%
Cc1cccc(NC(=O)CSCc2nc3c(nnn3Cc3ccc(F)cc3)c(=O)[nH]2)c1C	-0.9	-1.0%	8.9	-0.9%
COc1cc(OC)c(C(=O)COc2ncnc3ccccc23)c(OC)c1	-3.7	-9.2%	31.5	-2.4%
COc1ccc2c(=O)c(-c3ccccc3)coc2c1	51.6*	-32.0%	84.2*	-2.9%
Cc1noc(NS(=O)(=O)c2ccc(NC(=O)c3cc(F)c(F)c(F)c3F)cc2)c1C	x	x	x	0.7%
Cc1cccc(-c2nc(CS(=O)CC(=O)NC3CCCC(C)C3C)c(C)o2)c1 (stereo not given)	4.6	-17.1%	11.9	-2.2%
O=C1Nc2ccccc2C1Cc1ccccn1 (stereo not given)	-2.5	0.4%	-0.5	-0.3%
COc1ccc(N2CCN(C(=O)COC(=O)CNC(=O)c3cccc(OC(F)F)c3)CC2)cc1	x	x	x	2.2%
CC12CCC(=O)N1C(C(=O)Nc1cccc(F)c1)CS2 (stereo not given)	-1.5	14.0%	-1.9	-1.5%
O=C(COc1ccc(F)cc1)Nc1nccs1	33.0*	-99.8%	50.8*	1.9%
CCOc1ccc(CN(C)C(=O)CNC(=O)c2sc3ccccc3c2Cl)cc1	x	x	x	3.9%
O=C(Nc1ccc(Oc2ccccc2)cc1)C1CCCO1 (stereo not given)	30.8*	-12.9%	190.5*	-5.3%
CCN(C(=O)c1ccc(Cl)c(S(=O)(=O)Nc2c(C)n(C)n(-c3ccccc3)c2=O)c1)c1ccccc1	x	x	x	-0.9%
O=C(COc1ccccc1)N1CCN(S(=O)(=O)c2cccs2)CC1	3.4	-1.4%	-1.5	4.2%
CC(=O)Nc1ccc(C(=O)OCC(=O)c2cccc([N+](=O)[O-])c2)cc1	2.5	6.7%	-10.6	-8.6%
c1ccc(Oc2cccc(OCCCn3cncn3)c2)cc1	15.3	-43.9%	11.0	0.2%
Nc1nc(N)c2sc3nc4c(cc3c2n1)CCC4	25.5*	-5.0%	52.0	7.8%
COC(=O)COc1ccc(C)cc1-n1nc2ccccc2n1	-6.1	-81.8%	6.7	-6.0%
Cc1ccc(NC(=O)c2ccccc2-c2ccccc2C(=O)O)cc1	-3.9	3.1%	-3.6	3.7%
Cc1ccc(NC(=S)NCCc2ccccc2)c(C)c1	16.8*	-22.1%	40.4	-31.0%
O=C(Nc1ccccc1)Nc1ccccn1	32.6*	-3.1%	59.8*	-10.6%
Cc1ccc(CNC(=O)CCc2cn(C)c3ccccc23)cc1	-3.0	-6.6%	-1.2	-2.6%
SMILES	CHX counter	NS1 function inh	Shiga toxin inh	SARS PLpro yeast
O=C(NC(=O)N1CCCCC1)c1ccccc1	14.0*	6.6%	19.8	0.1%
CC(C)(C)C(=O)N1CCN(c2ccc(NC(=O)c3ccc([N+](=O)[O-])o3)cc2)CC1	51.9*	5.0%	39.3*	1.3%
O=C(CN(C(=O)c1csnn1)c1ccc(Cl)cc1)NCc1ccc2c(c1)OCO2	7.9	15.0%	49.2	-0.8%
c1ccc(Oc2cc(-c3ccccc3)nc(-c3ccccc3)n2)cc1	-1.6	-10.1%	-5.7	-0.8%
O=C(Nc1ccc(F)cc1)c1ccc(CSc2ccccc2)o1	20.9*	-4.7%	5.2	-58.9%
CC1(C)OC(=O)C(=NNc2ccc(O)cc2)C(=O)O1	12.7*	-116.8%	41.5	u
COC(=O)c1cc(-c2c(-c3ccc4c(c3)OCO4)noc2-c2ccsc2)cc([N+](=O)[O-])c1	24.6*	7.5%	30.4	9.3%
C/C(=N\OCc1cccc(C(=O)O)c1)c1ccc(Cl)cc1	78.0*	-55.8%	124.8*	-3.9%
C=C1C(=O)O[C@@H]2C[C@@H](C)[C@@H]3C=CC(=O)[C@@]3(C)[C@@H](OC(=O)CC(=O)O[C@H]3[C@@H]4C(=C)C(=O)O[C@@H]4C[C@@H](C)[C@@H]4C=CC(=O)[C@]43C)[C@H]12	-11.3	5.0%	-16.0	-2.3%
O=C(Nc1ccc2c(c1)Cc1ccccc1-2)[C@@H]1[C@H](C(=O)O)[C@]2(Cl)C(Cl)=C(Cl)[C@@]1(Cl)C2(Cl)Cl	x	8.8%	x	x
Nc1nccc(/C=C/c2ccc(Cl)cc2)n1	44.5*	-2.0%	71.7*	-2.0%
CCOC(=O)c1sc2cccc(F)c2c1N	25.3*	-16.2%	25.1*	4.8%
CCOc1ccc(S(=O)(=O)Nc2cccc(C(=O)NCC(c3ccccc3)N(C)C)c2)cc1 (stereo not given)	x	x	x	1.5%
CCN1CCC(NC(=O)Nc2ccccc2C(=O)OC)CC1	-1.9	2.1%	14.6	-0.3%
O=C(COc1ccc(Cl)cc1)N1CCCC1	12.2*	6.6%	37.1*	-11.0%
O=C(Nc1ccc(N2CCCC2)cc1)c1ccc(Br)o1	58.5*	8.9%	70.5*	0.9%
